Reference: PubChem BioAssay (Tox21)
Records with an inconclusive call do not appear. Activity calls are given as the source filed them. Unless noted, calls follow the shape of the full dose curve.

Columns and labels:
[1] = Nuclear factor erythroid 2-related factor 2/antioxidant responsive element (Nrf2/ARE) small molecule agonists: qHTS cell viability counter screen in human keratinocytes (AID 1919968; active = well fitted curve in the direction sought with a large enough effect in the repeat runs; an effect the other way counts as inactive or inconclusive; also: nearly all actives have a fitted effect of over 55% in size)
Outline: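 Seed 1,500 KeratinoSens cells per well, then incubate 5 h at 37 C/5% CO2. Add compounds in DMSO and incubate 23 h. Add CellTiter-Fluor, wait 1 h and read fluorescence.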

[2] = Nuclear factor erythroid 2-related factor 2/antioxidant responsive element (Nrf2/ARE) small molecule agonists: luciferase reporter gene qHTS assay in human keratinocytes (AID 1919969); also: nearly all actives have a fitted effect of over 35% in size
[3] = molecular target: Gonadotropin-releasing hormone receptor (Homo sapiens) (UniProt P30968); test: Human gonadotropin-releasing hormone receptor (GnRHR) small molecule agonists, calcium flux assay in GnRHR-HEK293 cells (AID 1920063); also: nearly all actives have a fitted effect of over 35% in size
Outline: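 Cells: HEK293 stably expressing human GnRHR. Steps: overnight (18 h) culture, 1 h calcium dye loading at 37 C, compound addition, kinetic fluorescence read at 480/540 nm. Each compound tested at 15 concentrations in triplicate.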

[4] = molecular target: KiSS-1 receptor (Homo sapiens) (UniProt Q969F8); test: Human kisspeptin (KISS1R) small molecule agonists, calcium flux assay in KISS1R-HEK293 cells (AID 1920064; active = well fitted curve in the direction sought with a large enough effect in the repeat runs; an effect the other way counts as inactive or inconclusive)
Outline: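 Cells plated and incubated 18 h; dye added, 1 h at 37 C; compounds in DMSO pinned in; signal read at 480/540 nm every second for 3 min. Each compound tested at 15 concentrations in triplicate.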

[5] = G protein-coupled receptor (GPCR) small molecule agonists, calcium flux assay: HEK293 wild type cell line counter screen (AID 1920065)
Outline: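 Counter-screen of the Tox21 10K library for non-specific calcium release: dye-loaded cells received compounds in DMSO and were monitored by kinetic fluorescence (480/540 nm, 3 min). Fifteen concentrations, run in triplicate.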

[6] = p53 small molecule agonists, cell-based qHTS assay with human liver microsomes (AID 1963577);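 also: p53 response element beta-lactamase reporter cells with liver microsomes plus NADPH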
Outline: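 p53RE-bla cells; 5 h settle, 37 C/5% CO2; cpd + HLM 0.5 mg/mL + NADPH 0.5 mg/mL (final); 16 h 37 C; LiveBLAzer 2 h RT dark; fluorescence readout.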

[7] = p53 small molecule agonists, cell-based qHTS assay with rat liver microsomes (AID 1963578)
Outline: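 Rat liver microsome activation: microsomes 0.5 mg/mL, NADPH 0.5 mg/mL final; p53RE-bla cells, 16 h 37 C; LiveBLAzer readout, 2 h RT dark.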

[8] = p53 small molecule agonists, cell-based qHTS assay with human liver microsomes: qHTS cell viability counter screen (AID 1963579); also: nearly all actives have a fitted effect of over 45% in size; also: potency is read from the fitted curve at half-maximal effect
Outline: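 Luminescent CellTiter-Glo read-out, 30 min at room temperature, gauged cytotoxicity in p53RE-bla cells exposed 16 h at 37 C to DMSO-dissolved compounds with metabolic activation by human liver microsomes and NADPH, each 0.5 mg/mL final.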

[9] = p53 small molecule agonists, cell-based qHTS assay with rat liver microsomes: qHTS cell viability counter screen (AID 1963580); also: nearly all actives have a fitted effect of over 45% in size
Outline: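 p53RE-bla HCT-116 cells (4,000/well) rested 5 h at 37 C, then given Tox21 compounds in DMSO with rat liver microsomes (0.5 mg/mL final) plus NADPH (0.5 mg/mL final) for 16 h at 37 C. Viability read by CellTiter-Glo luminescence after 30 min at room temperature.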

[10] = p53 small molecule agonists, cell-based qHTS assay: qHTS cell viability counter screen (AID 1963581); also: nearly all actives have a fitted effect of over 45% in size
Outline: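 Cells: HCT-116 with p53 response element-driven beta-lactamase. Treatment: 16 h, 37 C, compounds in DMSO. Read: CellTiter-Glo luminescence after 30 min RT.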

[11] = p53 small molecule agonists, cell-based qHTS assay (AID 1963582; active = well fitted activation curve with a large enough effect in the signal ratio in the repeat runs, not every such curve was filed as active; the % refers to the signal ratio)
Outline: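 Quantitative HTS in p53RE-bla cells: after a 5 h settling period, compounds delivered in DMSO were left on cells for 16 h at 37 C, and reporter induction was measured as fluorescence following 2 h substrate loading.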

[12] = molecular target: 5-hydroxytryptamine receptor 2A (Homo sapiens) (UniProt P28223); test: 5-hydroxytryptamine receptor 2A (HTR2A) small molecule antagonists, cell-based qHTS assay (AID 1963586); also: nearly all actives have a fitted effect of over 45% in size
Outline: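 Antagonist-mode intracellular calcium assay: DOI (4 nM) added after 5 min compound pre-incubation at room temperature to dye-loaded HTR2A-CHO cells. Fluorescence followed for 3 min, sampled every second.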

[13] = molecular target: 5-hydroxytryptamine receptor 2A (Homo sapiens) (UniProt P28223); test: 5-hydroxytryptamine receptor 2A (HTR2A) small molecule agonists, cell-based qHTS assay (AID 1963587); also: nearly all actives have a fitted effect of over 30% in size
Outline: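 HTR2A-CHO cells, plated 18 h at 37 C/5% CO2, dye-loaded 1 h at 37 C; compounds in DMSO added by pin tool (agonist mode). Intracellular calcium flux read as kinetic fluorescence on FDSS over 2 min at 1 s intervals.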

[14] = molecular target: Muscarinic acetylcholine receptor M1 (Homo sapiens) (UniProt P11229); test: Cholinergic receptor muscarinic 1 (CHRM1) small molecule antagonists, cell-based qHTS assay (AID 1963588); also: nearly all actives have a fitted effect of over 40% in size
Outline: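 CHRM1-CHO calcium-flux assay, antagonist mode. Cells were seeded 18 h, dye-loaded 1 h at 37 C and given compound for 5 min at RT, then acetylcholine was added at 50nM. FDSS fluorescence was read 3 min; 15 concentrations, three runs.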

[15] = molecular target: Muscarinic acetylcholine receptor M1 (Homo sapiens) (UniProt P11229); test: Cholinergic receptor muscarinic 1 (CHRM1) small molecule agonists, cell-based qHTS assay (AID 1963589); also: nearly all actives have a fitted effect of over 35% in size
Outline: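 Agonist-mode qHTS in CHO cells stably carrying human muscarinic M1. Intracellular calcium is tracked by fluorescence every second after compound transfer; each compound runs at 15 concentrations in three independent runs.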

[16] = cAMP Responsive Elements (CRE) small molecule agonists, cell-based qHTS assay (AID 1963590)
Outline: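 Agonist mode qHTS in CRE-bla HEK 293T cells: compounds dosed from DMSO for 3 h at 37 C/5% CO2, followed by LiveBLAzer B/G FRET substrate for 2 h at room temperature.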

[17] = cAMP Responsive Elements (CRE) small molecule antagonists, cell-based qHTS assay (AID 1963591; active = well fitted inhibition curve with a large enough effect in the signal ratio in the repeat runs, not every such curve was filed as active; the % refers to the signal ratio)
Outline: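 Antagonist mode: test compounds are co-incubated with the adenylyl cyclase activator NKH477 (0.25 uM final) on CRE-bla HEK293T cells for 3 h at 37 °C, followed by LiveBLAzer substrate loading.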

[18] = molecular target: Beta-2 adrenergic receptor (Homo sapiens) (UniProt P07550); test: Adrenergic beta2 receptor (ADRB2) small molecule antagonists, cell-based qHTS assay (AID 1963592); also: series mostly up to about 92 µM; nearly all actives have a fitted effect of over 50% in size
Outline: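 Cells (CHO, stable ADRB2 overexpression) incubated 18-20hr at 37C; compounds added from DMSO; agonist mix (1nM isoproterenol, 100uM IBMX, 25uM Ro-20-1724) added; 0.5hr RT; d2-cAMP and anti-cAMP-cryptate added; 1hr RT; 665/615 nm read.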

[19] = molecular target: D(2) dopamine receptor (Homo sapiens) (UniProt P14416); test: Dopamine D2 receptor (DRD2) small molecule agonists, cell-based qHTS assay (AID 1963594); also: nearly all actives have a fitted effect of over 35% in size
Outline: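 HEK293 cells stably expressing DRD2 were cultured 24 h at 37 C, then given Ro20-1724 (0.1 mM final) and compounds for 10 min at room temperature. NKH477 (200nM) was then added for 30 min. cAMP was read by HTRF.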

[20] = molecular target: D(2) dopamine receptor (Homo sapiens) (UniProt P14416); test: Dopamine D2 receptor (DRD2) small molecule antagonists, cell-based qHTS assay (AID 1963595; active = well fitted inhibition curve with a large enough effect in the signal ratio in the repeat runs, with a control signal flat; the % refers to the signal ratio)
Outline: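 HTRF cAMP read-out at 665 and 620 nm emission (340 nm excitation). Antagonist mode: compounds were tested against 12 nM quinpirole in DRD2-HEK293 cells, with 200 nM NKH477 raising cAMP and 0.1 mM Ro20-1724 blocking its breakdown.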
% is scaled to controls: 0 for no effect and ±100 for the full control effect.

Chain of Gonadotropin-releasing hormone receptor (Homo sapiens) (P30968 whole entry, looked up): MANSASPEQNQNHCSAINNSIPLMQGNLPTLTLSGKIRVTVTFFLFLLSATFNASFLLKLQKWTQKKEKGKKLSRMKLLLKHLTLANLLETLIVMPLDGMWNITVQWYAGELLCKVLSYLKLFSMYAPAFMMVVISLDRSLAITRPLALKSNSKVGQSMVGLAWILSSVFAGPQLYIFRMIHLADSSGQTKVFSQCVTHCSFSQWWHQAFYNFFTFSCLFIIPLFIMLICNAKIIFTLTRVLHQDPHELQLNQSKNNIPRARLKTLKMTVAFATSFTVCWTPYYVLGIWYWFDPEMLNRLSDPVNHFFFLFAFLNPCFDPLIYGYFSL
Chain of Beta-2 adrenergic receptor (Homo sapiens) (P07550 whole entry, looked up): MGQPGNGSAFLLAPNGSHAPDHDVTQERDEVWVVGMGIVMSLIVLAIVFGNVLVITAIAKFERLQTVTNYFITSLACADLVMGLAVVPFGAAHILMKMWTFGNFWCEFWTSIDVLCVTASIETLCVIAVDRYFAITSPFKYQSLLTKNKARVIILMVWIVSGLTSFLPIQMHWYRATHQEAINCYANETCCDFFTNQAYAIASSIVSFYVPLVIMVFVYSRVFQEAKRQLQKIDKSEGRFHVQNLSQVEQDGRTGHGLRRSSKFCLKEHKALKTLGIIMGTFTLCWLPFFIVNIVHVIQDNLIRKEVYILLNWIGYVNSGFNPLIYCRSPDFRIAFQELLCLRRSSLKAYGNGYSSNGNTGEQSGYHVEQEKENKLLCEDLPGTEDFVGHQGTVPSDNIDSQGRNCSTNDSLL
Chain of Muscarinic acetylcholine receptor M1 (Homo sapiens) (P11229 whole entry, looked up): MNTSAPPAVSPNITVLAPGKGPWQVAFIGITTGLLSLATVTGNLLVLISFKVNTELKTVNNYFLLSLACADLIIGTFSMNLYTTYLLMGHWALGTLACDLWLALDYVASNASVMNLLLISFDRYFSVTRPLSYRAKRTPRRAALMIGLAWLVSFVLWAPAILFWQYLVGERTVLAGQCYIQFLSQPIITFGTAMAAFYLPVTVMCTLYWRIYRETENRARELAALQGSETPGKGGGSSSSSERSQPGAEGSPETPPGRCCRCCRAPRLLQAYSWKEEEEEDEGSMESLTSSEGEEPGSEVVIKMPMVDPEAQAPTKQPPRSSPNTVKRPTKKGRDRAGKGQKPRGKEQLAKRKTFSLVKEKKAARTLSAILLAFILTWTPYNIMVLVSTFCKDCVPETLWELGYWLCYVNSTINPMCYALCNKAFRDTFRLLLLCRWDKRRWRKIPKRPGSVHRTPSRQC
Chain of D(2) dopamine receptor (Homo sapiens) (P14416 whole entry, looked up): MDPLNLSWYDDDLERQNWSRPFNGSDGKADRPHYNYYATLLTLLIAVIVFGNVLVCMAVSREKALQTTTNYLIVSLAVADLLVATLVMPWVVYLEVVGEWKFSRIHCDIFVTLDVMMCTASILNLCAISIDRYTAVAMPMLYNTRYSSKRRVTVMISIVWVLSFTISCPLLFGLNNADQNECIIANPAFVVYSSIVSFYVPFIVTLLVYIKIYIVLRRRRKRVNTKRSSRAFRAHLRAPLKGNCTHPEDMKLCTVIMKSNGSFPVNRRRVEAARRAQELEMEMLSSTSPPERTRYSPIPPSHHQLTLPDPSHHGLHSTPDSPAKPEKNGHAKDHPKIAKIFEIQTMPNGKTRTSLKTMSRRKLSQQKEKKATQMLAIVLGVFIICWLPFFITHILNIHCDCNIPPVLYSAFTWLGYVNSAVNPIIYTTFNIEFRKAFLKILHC
Chain of KiSS-1 receptor (Homo sapiens) (Q969F8 whole entry, looked up): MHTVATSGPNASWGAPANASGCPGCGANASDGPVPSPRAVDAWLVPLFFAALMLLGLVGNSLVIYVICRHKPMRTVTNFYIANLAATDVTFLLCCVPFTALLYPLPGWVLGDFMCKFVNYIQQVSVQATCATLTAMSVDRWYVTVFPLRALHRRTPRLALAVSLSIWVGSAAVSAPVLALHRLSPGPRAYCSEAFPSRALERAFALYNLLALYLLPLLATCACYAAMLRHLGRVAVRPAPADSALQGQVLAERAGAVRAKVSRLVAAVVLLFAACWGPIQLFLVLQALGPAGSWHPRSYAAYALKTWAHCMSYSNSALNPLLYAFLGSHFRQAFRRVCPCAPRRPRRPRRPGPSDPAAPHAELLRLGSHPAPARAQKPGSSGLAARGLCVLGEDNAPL
Chain of 5-hydroxytryptamine receptor 2A (Homo sapiens) (P28223 whole entry, looked up): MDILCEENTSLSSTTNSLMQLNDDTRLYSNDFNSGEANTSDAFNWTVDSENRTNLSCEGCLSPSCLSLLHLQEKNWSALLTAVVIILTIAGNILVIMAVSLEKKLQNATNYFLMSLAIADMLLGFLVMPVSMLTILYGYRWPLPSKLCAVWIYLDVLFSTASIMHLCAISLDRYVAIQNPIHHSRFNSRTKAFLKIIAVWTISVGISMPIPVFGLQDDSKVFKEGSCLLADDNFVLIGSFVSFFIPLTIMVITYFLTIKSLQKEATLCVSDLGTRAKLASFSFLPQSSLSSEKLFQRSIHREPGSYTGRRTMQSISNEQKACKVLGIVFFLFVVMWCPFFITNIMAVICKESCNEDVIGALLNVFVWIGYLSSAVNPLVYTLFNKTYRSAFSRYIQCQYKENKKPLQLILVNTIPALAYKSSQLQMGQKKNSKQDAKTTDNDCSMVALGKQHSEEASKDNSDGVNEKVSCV

OCC(F)(F)F
inactive: Potency [1] | Potency [2] | Potency [3] | outcome [4] | outcome [5] | Potency [6] | Potency [7] | Potency [9] | Potency [10] | Potency [11] | Potency [12] | Potency [13] | Potency [14] | Potency [15] | Potency [16] | Potency [17] | Potency [18] | Potency [19] | Potency [20]
active: Potency [8] 38.3 µM

O=C1[C@H](CC[C@H](O)c2ccc(F)cc2)[C@@H](c2ccc(O)cc2)N1c1ccc(F)cc1
inactive: Potency [1] | Potency [2] | Potency [3] | outcome [4] | outcome [5] | Potency [6] | Potency [7] | Potency [8] | Potency [9] | Potency [10] | Potency [11] | Potency [12] | Potency [13] | Potency [14] | Potency [15] | Potency [16] | Potency [17] | Potency [18] | Potency [19] | Potency [20]

NC(Cc1ccc(Cl)cc1)C(=O)O (stereo not drawn)
inactive: activity change, negative = cytotoxicity [1] -10.3% [at 0.349 µM] | activity, positive = activation [2] -1.51% [at 0.349 µM] | activity change [3] -0.23% [at 0.217 µM, stronger effect = higher value] | activation [4] -1.07% [at 0.29 µM] | activation [5] 1.18% [at 0.217 µM] | activation [6] 1.9% [at 0.249 µM] | activation [7] 0.185% [at 0.249 µM] | activity change, negative = cytotoxicity [8] -1.01% [at 0.249 µM] | activity change, negative = cytotoxicity [9] -0.306% [at 0.249 µM] | activity change, negative = cytotoxicity [10] 8.87% [at 0.249 µM] | activation [11] -0.216% [at 0.249 µM] | activity, negative = inhibition [12] -30.9% [at 0.233 µM] | activation [13] 0.604% [at 0.292 µM] | activity, negative = inhibition [14] 9.51% [at 0.232 µM] | activation [15] -0.299% [at 0.29 µM] | activation [16] -0.737% [at 0.349 µM] | activity change, negative = inhibition [17] 2.88% [at 0.349 µM] | activity change, negative = inhibition [18] -0.117% [at 0.349 µM] | activation [19] 0.127% [at 0.349 µM] | activity change, negative = inhibition [20] 0.383% [at 0.348 µM]

C[N+](C)(C)CCCCCCCCCC[N+](C)(C)C
inactive: Potency [1] | Potency [2] | Potency [3] | outcome [4] | outcome [5] | Potency [6] | Potency [7] | Potency [8] | Potency [9] | Potency [10] | Potency [11] | Potency [12] | Potency [13] | Potency [14] | Potency [15] | Potency [16] | Potency [17] | Potency [18] | Potency [19] | Potency [20]

O=C(COCCOCCOCC(=O)Nc1c(I)cc(I)c(C(=O)O)c1I)Nc1c(I)cc(I)c(C(=O)O)c1I
inactive: Potency [1] | Potency [2] | Potency [3] | outcome [4] | outcome [5] | Potency [6] | Potency [7] | Potency [8] | Potency [9] | Potency [10] | Potency [11] | Potency [12] | Potency [13] | Potency [14] | Potency [15] | Potency [16] | Potency [17] | Potency [18] | Potency [20]

O=C(Nc1cccc(C2=NCCN2)c1)Nc1cccc(C2=NCCN2)c1
inactive: activity change, negative = cytotoxicity [1] 19.9% [at 19 µM] | activity, positive = activation [2] -4.28% [at 19 µM] | activity change [3] -0.181% [at 11.8 µM, stronger effect = higher value] | activation [4] -0.538% [at 15.8 µM] | activation [5] 2.04% [at 11.8 µM] | activation [6] -0.295% [at 13.5 µM] | activation [7] -1.12% [at 13.6 µM] | activity change, negative = cytotoxicity [8] 1.91% [at 13.5 µM] | activity change, negative = cytotoxicity [9] 0.748% [at 13.5 µM] | activity change, negative = cytotoxicity [10] -8.13% [at 13.5 µM] | activation [11] 1.58% [at 13.5 µM] | activity, negative = inhibition [12] -37.2% [at 12.7 µM] | activation [13] 1.02% [at 15.9 µM] | activity, negative = inhibition [14] -4.67% [at 12.6 µM] | activation [15] -0.0869% [at 15.8 µM] | activation [16] -0.37% [at 19 µM] | activity change, negative = inhibition [17] -6.62% [at 18.9 µM] | activation [19] -15.4% [at 19 µM] | activity change, negative = inhibition [20] -4.58% [at 18.9 µM]
